Test results: PubChem BioAssay
Activity calls are given as the source filed them.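 The calls were made as follows, unless noted: active = inhibition at or above 50% at 10 µM; inactive = inhibition below 50%.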

Columns and labels:
[1] = inhibitors of TNFa-induced NFkB p65 translocation, primary screen, imaging, HUVEC, MLSMR starter and 10KST1 sets (AID 438;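 active = inhibition above 20% together with a positive visual image hit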;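 also: compound added about 3h40 before a 20 min TNFalpha stimulation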;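 as to inhibition: signal is the nuclear over cytoplasmic p65 intensity ratio per well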); settings: HUVEC TNFa-induced p65 nuclear translocation; cell count: measured here: nuclei count (cytotoxicity indicator), at 2.08 µM unless noted; inhibition: at 2 µM, stronger effect = higher value unless noted
[2] = reduction of polyQ htt aggregates in cells – imaging, exon1htt(103Q)mCFP cells, high-content imaging, primary screen (AID 483;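 active = visual image review flags a hit and inhibition of aggregation exceeds 20%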;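 also: compound exposure lasted 3 days before fixation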;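 as to nuclei count: percent of the per-plate median nuclei count of sample wells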); settings: exon1htt(103Q)mCFP cell line, aggregate imaging, at 2 µM; inhibition of aggregation: stronger effect = higher value; nuclei count: measured here: cell count, toxicity
[3] = endothelial E-selectin expression blockers – imaging, HUVEC, immunofluorescence, MLSMR starter and 10KST1 sets, primary screen (AID 487;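 active = visually confirmed hit in the image check and inhibition above 20%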;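 as to inhibition: signal is fraction of cell area covered by stained E-selectin grains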;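 as to nuclei count: 100% = median nuclei count of all wells on the same plate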); settings: HUVEC TNFalpha-induced E-selectin immunofluorescence imaging, at 2 µM; inhibition: stronger effect = higher value; nuclei count: measured here: cell number, toxicity
[4] = target: Voltage-gated potassium channel subunit beta-2 (Rattus norvegicus) (UniProt P62483); test: inhibitors of rat Kvbeta2 reductase activity – biochemical, NADPH fluorescence, primary screen (AID 622;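 active = fluorescence slope higher than the sample average by over 3 SD, cut at about -0.22 in these data, passing the limit was not always enough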;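 also: slope of raw intensity against log time taken from 70 to 1610 s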); settings: recombinant KvBeta, 4-cyanobenzaldehyde reduction, at 10 µM, stronger effect = higher value
Voltage-gated potassium channel subunit beta-2 (Rattus norvegicus), sequence (P62483 whole entry, looked up): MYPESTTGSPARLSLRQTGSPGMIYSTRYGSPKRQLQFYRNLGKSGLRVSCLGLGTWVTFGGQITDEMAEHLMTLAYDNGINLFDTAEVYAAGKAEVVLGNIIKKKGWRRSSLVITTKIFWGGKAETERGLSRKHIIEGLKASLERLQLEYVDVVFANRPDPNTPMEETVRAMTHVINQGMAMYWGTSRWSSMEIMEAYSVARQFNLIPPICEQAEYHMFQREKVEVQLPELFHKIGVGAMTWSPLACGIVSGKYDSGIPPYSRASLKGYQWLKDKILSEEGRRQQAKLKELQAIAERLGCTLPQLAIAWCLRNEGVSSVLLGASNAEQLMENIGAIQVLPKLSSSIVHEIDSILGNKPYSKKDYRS

[5] = target: Voltage-gated potassium channel subunit beta-2 (Rattus norvegicus) (UniProt P62483); test: enhancers of rat Kvbeta2 NADPH turnover – biochemical, NADPH fluorescence, primary screen (AID 623;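 active = NADPH fluorescence slope more negative than the mean of all samples by about 3 SD, 99.7% confidence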;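 also: fluorescence intensity change per second fitted from 20 to 320 s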); settings: Recombinant KvBeta, NADPH fluorescence decrease slope, 10 min; at 10 µM; stronger effect = lower value
[6] = target: Muscarinic acetylcholine receptor M4 (Homo sapiens) (UniProt P08173); test: M4-linked GIRK flux change, two-sided – cell-based, HEK293 M4/GIRK, thallium flux, BTC-AM, M4 allosteric agonist project, primary screen (AID 625;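 active = fluorescence slope after compound addition differing from the mean of all tested samples at 99.7% confidence, mostly higher but some lower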;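 also: thallium influx through GIRK channels coupled to M4 in HEK293 cells with BTC-AM dye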); settings: at 10 µM, actives lie on both sides
Muscarinic acetylcholine receptor M4 (Homo sapiens), sequence (P08173 whole entry, looked up): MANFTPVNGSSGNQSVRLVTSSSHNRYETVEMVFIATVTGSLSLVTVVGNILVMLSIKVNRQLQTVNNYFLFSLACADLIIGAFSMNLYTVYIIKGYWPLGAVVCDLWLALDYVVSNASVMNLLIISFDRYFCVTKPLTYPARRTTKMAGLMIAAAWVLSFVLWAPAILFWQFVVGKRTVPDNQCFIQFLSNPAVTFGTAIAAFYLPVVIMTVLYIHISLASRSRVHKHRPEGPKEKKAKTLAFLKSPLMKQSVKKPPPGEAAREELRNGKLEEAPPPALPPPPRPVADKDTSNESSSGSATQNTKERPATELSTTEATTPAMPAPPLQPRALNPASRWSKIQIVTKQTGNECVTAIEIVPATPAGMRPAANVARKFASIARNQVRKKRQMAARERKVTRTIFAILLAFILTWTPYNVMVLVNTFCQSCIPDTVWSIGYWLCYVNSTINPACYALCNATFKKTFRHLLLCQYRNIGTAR

[7] = blockers of RIG-like receptor reporter activation – cell-based, Sendai virus stimulus, luciferase, 10K MLSCN set, TLR/RLR signaling modifier project, primary screen (AID 602276); settings: HEK293 RL24 IRF3 luciferase reporter, at 10 µM, stronger effect = higher value;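 also: firefly luciferase from ISG56 promoter only with Renilla not read in this screen; 0% = Sendai virus plus DMSO and 100% = medium plus DMSO without virus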
[8] = TLR3 IRF3 reporter activation blockers – cell-based, poly I:C stimulus, luciferase, 10K MLSCN set, primary screen (AID 602277;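 active = inhibition of the reporter signal at or above 50%; inactive = inhibition below 50%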); settings: HEK293-TLR3 RL24 IRF3 luciferase reporter, at 10 µM, stronger effect = higher value
[9] = loss of swimming-algae plug formation – whole organism, Chlamydomonas reinhardtii, WT vs cilia-less mutant, absorbance, 96-well, primary screen (AID 463189;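 active = inhibition at or above 50% relative to wild type and mutant plate controls; inactive = inhibition below 50%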;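 also: 0% = wild type cc124 cells in DMSO and 100% = ciliumless bld1 mutant cells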); settings: Chlamydomonas reinhardtii gravitaxis, OD600 absorbance, 2 days; at 10 µM; stronger effect = higher value

Structure (SMILES)	cell count [1]	inhibition [1]	inhibition of aggregation [2]	nuclei count [2] [%]	inhibition [3]	nuclei count [3] [%]	fluorescence slope [4]	NADPH fluorescence slope [5]	fluorescence slope [6]	inhibition [7]	inhibition [8]	inhibition [9]
COc1cc(/C=N/n2cnnc2)ccc1OC(=O)N(C)C	615	-19.9% (inactive)	-14.7% (inactive)	114	-3.5% (inactive)	98.1	-0.436 (inactive)	3.1e-05 (inactive)	0.0081 (inactive)	13% (inactive)	20.9% (inactive)	–
O=C(C1CCCN(S(=O)(=O)c2cccc3nsnc23)C1)N1CCC2(CC1)OCCO2 (stereo not drawn)	815	-0.7% (inactive)	10.6% (inactive)	96.6	-154% (inactive)	125	-0.322 (inactive)	-2.9e-05 (inactive)	0.00517 (inactive)	16.9% (inactive)	1.28% (inactive)	–
CC(C)OC(=O)c1c(N)n(CC2CCCO2)c2nc3ccccc3nc12 (stereo not drawn)	470	-5.1% (inactive)	23.6% (inactive)	104	-26.3% (inactive)	191	-0.0217 (active)	1.4e-05 (inactive)	0.00718 (inactive)	9.43% (inactive)	13.4% (inactive)	–
CC(=NCc1cccnc1)c1c(O)n(Cc2ccccc2)c(=O)[nH]c1=O	421	1.2% (inactive)	-11.9% (inactive)	120	-174% (inactive)	126	-0.492 (inactive)	0.000113 (inactive)	0.0065 (inactive)	9.01% (inactive)	3.95% (inactive)	–
Cn1c(C(=O)N2CCC3(CC2)OCCO3)cc2c(=O)n(C)c3ccccc3c21	551	-0.2% (inactive)	26.7% (inactive)	104	-17.8% (inactive)	125	-0.522 (inactive)	-5.9e-06 (inactive)	0.00705 (inactive)	13.8% (inactive)	20.5% (inactive)	–
CSc1ccc(C(=O)C(C)(C)N2CCOCC2)cc1	401	-5.2% (inactive)	-13.1% (inactive)	102	-65.3% (inactive)	105	-0.577 (inactive)	-4.3e-05 (inactive)	0.00392 (inactive)	14.9% (inactive)	2.25% (inactive)	–
CCOC(=O)C1CCCCC12C(C#N)=C(N)Oc1n[nH]c(C)c12 (stereo not drawn)	733	-5.8% (inactive)	-12% (inactive)	104	-6.6% (inactive)	110	-0.637 (inactive)	1.2e-05 (inactive)	0.00575 (inactive)	17.2% (inactive)	21.9% (inactive)	–
O=[N+]([O-])c1cc(O)c(O)c([N+](=O)[O-])c1	–	–	–	–	–	–	–	–	–	–	–	-10.8% (inactive)
